This is an account of results in PubChem BioAssay (EPA / NIEHS).

Read-out in experiment [1]: Collagen I, COL1A1 (gene 1277)
As to the kind of experiment: BSK_MyoF_CollagenI: BioMAP Diversity Plus: MyoF Assay for Collagen I Biomarker Activity (AID 2284238). Particulars: primary human lung fibroblasts. A digest of the protocol:
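ELISA readout of Collagen I after 24 h chemical treatment of primary human lung fibroblast cultures; gain of signal scored relative to DMSO vehicle baseline.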

Read-out in experiment [2]: Collagen III, COL3A1 (gene 1281)
As to the kind of experiment: BSK_MyoF_CollagenIII: BioMAP Diversity Plus: MyoF Assay for Collagen III Biomarker Activity (AID 2284239). The conditions noted are these: primary human lung fibroblasts. In a few lines:
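Lung fibroblast culture; 24 h compound exposure; collagen III by ELISA; gain-of-signal fit vs DMSO baseline.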

Read-out in experiment [3]: Interleukin 17F (IL17F), IL17F (gene 112744)
As to the kind of experiment: BSK_BT_xIL17F: BioMAP Diversity Plus: BT Assay for Interleukin 17F (IL17F) Biomarker Activity (AID 2284243). The conditions noted are these: primary human B cells with PBMC. In a few lines:
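Secreted IL-17F, read on LumineX xMAP beads, was taken as the endpoint. Cultures combined human B cells and peripheral blood mononuclear cells, sampled 24 hours after dosing, with DMSO serving as negative control.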

Read-out in experiment [4]: Actin alpha 1 (ACTA1), ACTA1 (gene 58)
As to the kind of experiment: BSK_MyoF_ACTA1: BioMAP Diversity Plus: MyoF Assay for Actin alpha 1 (ACTA1) Biomarker Activity (AID 2284244). Particulars: primary human lung fibroblasts. In a few lines:
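Cells were exposed to chemical for 24 h before a-SMA levels were quantified by ELISA in human lung fibroblasts. Increases were fitted against DMSO as negative control; parallel SRB staining (0.1% after 10% TCA fixation, 560 nm) assessed cytotoxicity.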

Read-out in experiment [5]: Interleukin 2 (IL2), IL2 (gene 3558)
As to the kind of experiment: BSK_BT_xIL2: BioMAP Diversity Plus: BT Assay for Interleukin 2 (IL2) Biomarker Activity (AID 2284245). Particulars: primary human B cells with PBMC. In a few lines:
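The BT system combines human B cells with peripheral blood mononuclear cells. Twenty-four hours after chemical dosing, secreted IL-2 was measured with xMAP bead technology, and responses were analyzed as increases over DMSO controls.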

Read-out in experiment [6]: Basic fibroblast growth factor (bFGF), FGF2 (gene 2247)
As to the kind of experiment: BSK_MyoF_bFGF: BioMAP Diversity Plus: MyoF Assay for Basic fibroblast growth factor (bFGF) Biomarker Activity (AID 2284246). The conditions noted are these: primary human lung fibroblasts. In a few lines: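 Chemicals are added to human lung fibroblast cultures and incubated 24 h. bFGF is then measured by ELISA, while parallel cultures receive SRB staining for total protein as a cytotoxicity check. Data are fitted upward against DMSO.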

Read-out in experiment [7]: Monokine induced gamma interferon (MIG), CXCL9 (gene 4283)
As to the kind of experiment: BSK_KF3CT_MIG: BioMAP Diversity Plus: KF3CT Assay for Monokine induced gamma interferon (MIG) Biomarker Activity (AID 2284248). The conditions noted are these: primary human keratinocytes with fibroblasts. In a few lines:
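ELISA read-out of MIG after 24 h chemical exposure of human skin primary co-culture (keratinocytes, foreskin fibroblasts). Gain of signal relative to DMSO negative control was analysed.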

Read-out in experiment [8]: Vascular cell adhesion molecule 1 (VCAM1), VCAM1 (gene 7412)
As to the kind of experiment: BSK_BF4T_VCAM1: BioMAP Diversity Plus: BF4T Assay for Vascular cell adhesion molecule 1 (VCAM1) Biomarker Activity (AID 2284249). Particulars: primary human bronchial epithelial cells with fibroblasts. A digest of the protocol:
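Cell-surface VCAM-1 quantified by ELISA after 24 h chemical exposure of human bronchial epithelial/dermal fibroblast co-cultures, with SRB staining in parallel wells for cytotoxicity; DMSO baseline, positive-direction fitting.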

Read-out in experiment [9]: Collagen I, COL1A1 (gene 1277)
As to the kind of experiment: BSK_hDFCGF_CollagenI: BioMAP Diversity Plus: hDFCGF Assay for Collagen I Biomarker Activity (AID 2284250). Particulars: primary human foreskin fibroblasts. In a few lines: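 Collagen I ELISA, primary human foreskin fibroblasts, 24 h chemical exposure, DMSO = negative control/baseline, positive fitting direction.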

Read-out in experiment [10]: Interferon-inducible T-cell alpha chemoattractant (ITAC), CXCL11 (gene 6373)
As to the kind of experiment: BSK_hDFCGF_ITAC: BioMAP Diversity Plus: hDFCGF Assay for Interferon-inducible T-cell alpha chemoattractant (ITAC) Biomarker Activity (AID 2284251). The conditions noted are these: primary human foreskin fibroblasts. In a few lines:
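I-TAC levels were read by ELISA on human dermal foreskin fibroblast primary cultures 24 h after dosing, analysed against DMSO in the positive direction. Cytotoxicity was assessed alongside by sulforhodamine B total-protein staining.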

Read-out in experiment [11]: Plasminogen activator inhibitor-1 (PAI1), SERPINE1 (gene 5054)
As to the kind of experiment: BSK_KF3CT_PAI1: BioMAP Diversity Plus: KF3CT Assay for Plasminogen activator inhibitor-1 (PAI1) Biomarker Activity (AID 2284252). The conditions noted are these: primary human keratinocytes with fibroblasts. A digest of the protocol: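 Cells (human keratinocytes co-cultured with foreskin fibroblasts) are exposed to test chemical for 24 h. PAI-1 is then measured by ELISA and analysed for signal gain against DMSO.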

Read-out in experiment [12]: Monocyte Chemoattractant Protein-1 (MCP1), CCL2 (gene 6347)
As to the kind of experiment: BSK_IMphg_MCP1: BioMAP Diversity Plus: IMphg Assay for Monocyte Chemoattractant Protein-1 (MCP1) Biomarker Activity (AID 2284253). Particulars: primary human endothelial cells with macrophages. In a few lines:
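ELISA readout of MCP-1 at 24 hours in IMphg co-cultures of venular endothelial cells and macrophages, normalised to DMSO; parallel cultures stained with sulforhodamine B for overt cytotoxicity.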

Read-out in experiment [13]: Interleukin-8 (IL8), CXCL8 (gene 3576)
As to the kind of experiment: BSK_KF3CT_IL8: BioMAP Diversity Plus: KF3CT Assay for Interleukin-8 (IL8) Biomarker Activity (AID 2284254). The conditions noted are these: primary human keratinocytes with fibroblasts. A digest of the protocol:
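IL-8 read-out: ELISA, 24 h post-dose, human skin primary co-culture (keratinocytes + foreskin fibroblasts). DMSO = baseline; positive-direction fit.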

Read-out in experiment [14]: Macrophage Inflammatory Protein-1 Alpha (MIP1a), CCL3 (gene 6348)
As to the kind of experiment: BSK_IMphg_MIP1a: BioMAP Diversity Plus: IMphg Assay for Macrophage Inflammatory Protein-1 Alpha (MIP1a) Biomarker Activity (AID 2284255). Particulars: primary human endothelial cells with macrophages. In a few lines: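 MIP-1a protein levels were quantified by ELISA after 24 h treatment of human endothelial cell–macrophage co-cultures, compared with DMSO. Parallel cultures were fixed with TCA and stained with 0.1% SRB to gauge overt cytotoxicity.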

Read-out in experiment [15]: Plasminogen activator inhibitor-1 (PAI1), SERPINE1 (gene 5054)
As to the kind of experiment: BSK_MyoF_PAI1: BioMAP Diversity Plus: MyoF Assay for Plasminogen activator inhibitor-1 (PAI1) Biomarker Activity (AID 2284256).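 Also: PAI-1 protein level measured by ELISA in fibroblast cultures; PAI-1 read 24 h after compound addition.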 The conditions noted are these: primary human lung fibroblasts. A digest of the protocol: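 MyoF lung fibroblasts, human primary; compound 24 h; PAI-1 ELISA; positive-direction fit vs DMSO baseline; parallel SRB total-protein staining for cytotoxicity.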

Read-out in the next experiment: CD69, CD69 (gene 969)
As to the kind of experiment: BSK_IMphg_CD69: BioMAP Diversity Plus: IMphg Assay for CD69 Biomarker Activity (AID 2284257). Particulars: primary human endothelial cells with macrophages. A digest of the protocol: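 Readout is ELISA for CD69 in primary human venular endothelial cell/macrophage co-culture, taken at 24 h post-dosing. SRB staining of parallel cultures gauged overt cytotoxicity; signal increase versus DMSO defined activity.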

A short description of experiment [16]: CCTE_Mundy_HCI_Cortical_NOG_BPCount: CCTE's Neurite Outgrowth Assay in rat cortical cells for Branch Point Count, Mundy Lab (AID 2284237).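 Also: branch points counted about two days after chemical exposure.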 In a few lines:
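Measured 50.33 h after dosing, this morphology endpoint uses rat primary cortical cultures labelled for betaIII-tubulin. Branch points are quantified by high-content imaging, with DMSO as negative control and baseline.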

Experiment [17] in a line: CCTE_Mundy_HCI_hNP1_Casp3_7: CCTE's Caspase-Glo 3/7 Assay in human neuroprogenitor cells for Apoptosis, Mundy Lab (AID 2284240). A digest of the protocol:
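Apoptosis is scored by activated caspase-3/7 luminescence in WA09-derived neural progenitor cells, measured 26.5 h after chemical dosing. Values represent gain of signal relative to DMSO vehicle.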

The nature of experiment [18]: CCTE_Mundy_HCI_hNP1_CellTiter: CCTE's Cell Titer-Glo 2 Assay in human neuroprogenitor cells for Viability, Mundy Lab (AID 2284241; active = hit-call score of the fitted dose curve at least 0.9, where 1 is the maximum;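 also: a hit is a drop in ATP luminescence versus DMSO meaning reduced viability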). A digest of the protocol:
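Human neural progenitor cells (hNP1, WA09-derived) were plated on poly-L-ornithine/laminin and grown 40 to 44 hours at 37 °C, 5% CO2 before chemical addition. Twenty-four hours later, ATP was measured by CellTiter-Glo luminescence; loss of signal versus DMSO indicates reduced viability.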
Background: In ATP-based viability assays light output follows the ATP content of the culture.

Experiment [19] can be described thus: CCTE_Mundy_HCI_Cortical_Synap_Neur_Matur_NeuronCount: CCTE's Synaptogenesis and Neurite Maturation Assay in rat cortical cells for Neuron Count, Mundy Lab (AID 2284242; active = hit-call score of the fitted dose curve at least 0.9, where 1 is the maximum;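 also: neuron number from Hoechst nuclei and MAP2 staining by high-content imaging; hits reduce neuron count versus DMSO baseline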). In a few lines: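 Cortical cells from rat are plated, treated with AraC at DIV 5, and exposed to test chemicals with a media change at DIV 7. At DIV 12 they are fixed and immunostained (MAP2, synaptophysin), and imaged neuron counts are compared against DMSO controls.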

Where “and” joins values, the source holds several entries; their conditions need not be identical. Equal entries are not always repeated. Records with an inconclusive call do not appear. Where a structure was tested more than once in an assay, its records may differ in their call. Calls of active or inactive are those of the source. The calls were made as follows, unless noted: active = hit-call score of the fitted dose curve at least 0.9, where 1 is the maximum; inactive = score below 0.9.

A word on the AC50: it is the concentration giving half of the maximal activity seen. As for `O=C(O)CCC(F)(C(F)(F)F)C(F)(F)F`, the outcome in experiment [1], in experiment [2], in experiment [3], in [4], in [5] and in experiment [6] was inactive. For the same molecule, the outcome in experiment [7], in experiment [8], in experiment [9], in [10], in experiment [11] and in [12] was inactive. Moreover, the outcome is “inactive” in experiment [13]; “inactive” in experiment [14]; “inactive” in experiment [15]; “inactive” in the experiment with CD69, CD69 (gene 969). In experiment [10], the concentration at half-maximal activity (AC50) was 5.95 µM (active).
Turning to `BrCCBr`, the outcome in [1], in experiment [2], in [3], in experiment [4], in experiment [5] and in [6] was inactive. Also, in [15], the result was inactive.
For the molecule `O=Cc1cccc(Oc2ccccc2)c1`, the result in [1], in experiment [2], in [3], in experiment [4], in experiment [5] and in experiment [6] was inactive. The result in [15] was inactive.
As to `COP(=S)(OC)Oc1cc(Cl)c(Cl)cc1Cl`, the result in experiment [1], in experiment [2], in experiment [3], in [5], in experiment [6] and in experiment [15] was inactive. In addition, the AC50 in experiment [4] is 31.9 µM (active).
As for `Nc1ccc(-c2ccc(N)c(Cl)c2)cc1Cl`, the half-maximal activity concentration (AC50) is 13.7 µM (active) in experiment [1], 3.17 µM (active) in experiment [2], 20 µM (active) in [3] and 32.4 µM (active) in experiment [5]. The outcome in experiment [4], in experiment [6] and in experiment [15] was inactive.
`CCOP(=S)(OCC)Oc1nc(Cl)c(Cl)cc1Cl`: the AC50 in experiment [16] is 29.8 µM (active); in experiment [17], 7.91 µM (active) and 89.6 µM (active); in experiment [18], 35.5 µM (active); in experiment [19], 82.7 µM (active) and 26.6 µM (active).
As to `OCc1ccco1`, the outcome in experiment [1], in experiment [2], in experiment [4], in experiment [5], in experiment [6] and in experiment [15] was inactive. In addition, the AC50 in [3] was 9.51 µM (active).
Regarding `CCSC(C)CC1CC(=O)C(C(CC)=NOC/C=C/Cl)=C(O)C1` (configuration not stated), the result in experiment [1], in experiment [2], in experiment [3], in experiment [4], in experiment [5] and in experiment [6] was inactive. Further, in [15], the outcome was inactive.
Regarding `ClC1=C(Cl)[C@]2(Cl)[C@H]3[C@H]([C@H]4C=C[C@H]3C4)[C@@]1(Cl)C2(Cl)Cl`, the result in experiment [1], in [5], in experiment [6] and in [15] was inactive. Moreover, the values for the concentration at half-maximal activity (AC50) in [2], in experiment [3] and in experiment [4] were 5.43 µM (active), 27 µM (active) and 8.66 µM (active), respectively.
As for `COC(=O)c1sccc1S(=O)(=O)NC(=O)Nc1nc(C)nc(OC)n1`, the result in experiment [1], in [2], in experiment [3], in experiment [4], in experiment [5] and in [6] was inactive. Further, the outcome in [15] was inactive.
Consider `CC(=O)OC(c1ccccc1)C(Cl)(Cl)Cl` (configuration not stated), for which the outcome in experiment [7], in [9], in experiment [10], in experiment [11] and in experiment [13] was inactive.
Turning to `COC(=O)Cc1ccccc1`, the result in experiment [7], in experiment [9], in [10], in experiment [11] and in [13] was inactive.
